SW480 rerep: inducers of DNA re-replication in SW480 colon cancer cells. SW480 DNA re-replication, Hoechst DNA content imaging, 48 h. Potency, µM (titrated, usually from 46.1 µM), for inactives: top-dose re-replication activation, actives largely listed as activators. 340,000 tested, 1.8% active. AID 624297; note: % of control where 0% means no effect; nearly all actives have a fitted effect of over 55% in size
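Hoechst fluorescence of nuclei (405 nm excitation, 500-530 nm emission) measured by plate-scanning imager after 48 hr compound exposure at 37 C; re-replication scored as increased number of nuclei with elevated intensity.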
KB-3-1 tox: kills parental KB-3-1 adenocarcinoma cells | KB-3-1 viability, CellTiter-Glo ATP luminescence, 72 h | Potency, µM (highest dose often 46.1 µM), usual class: cytotoxic | 400,000 tested, 1.4% active | AID 1347075; note: % is set by controls: 0 for no effect and ±100 for the full control effect; nearly all actives have a fitted effect of over 60% in size
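Viability of parental KB-3-1 cells, measured by CellTiter-Glo luminescence, followed a 72 h incubation at 37 °C with pinned compounds in phenol-red-free DMEM containing 10% FBS.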
RORg inh: inhibitors of mouse ROR gamma transcriptional activity; P51450; Drosophila S2 Gal4-RORgamma UAS-luciferase reporter, 20 h; Potency, µM (series often up to 53.6 µM), for inactives: at the highest dose activity change, negative = inhibition, usual class: inhibitors; 310,000 tested, 5.4% active; AID 2551; note: % is set by controls: 0 for no effect and ±100 for the full control effect; nearly all actives have a fitted effect of over 60% in size
Target sequence (P51450 whole entry, looked up, the tested form may be a part): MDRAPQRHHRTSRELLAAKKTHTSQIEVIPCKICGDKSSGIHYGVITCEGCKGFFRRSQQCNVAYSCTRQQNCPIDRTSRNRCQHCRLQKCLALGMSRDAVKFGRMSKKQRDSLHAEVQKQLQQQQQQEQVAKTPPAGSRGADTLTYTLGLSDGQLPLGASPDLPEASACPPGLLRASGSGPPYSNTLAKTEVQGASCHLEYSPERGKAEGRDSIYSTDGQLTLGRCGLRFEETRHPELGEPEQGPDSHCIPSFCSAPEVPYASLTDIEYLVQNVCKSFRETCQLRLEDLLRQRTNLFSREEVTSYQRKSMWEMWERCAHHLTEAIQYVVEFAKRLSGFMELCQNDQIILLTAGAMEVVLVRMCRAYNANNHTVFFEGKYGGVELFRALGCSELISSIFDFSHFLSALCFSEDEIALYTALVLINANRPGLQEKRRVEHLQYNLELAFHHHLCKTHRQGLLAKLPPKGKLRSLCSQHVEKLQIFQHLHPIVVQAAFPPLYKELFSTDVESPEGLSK
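Stably transfected Drosophila Schneider cells are the test system, with ROR gamma fused to Gal4 and luciferase under UAS control; luminescence is read after 20 hr of 700 uM copper sulfate induction at ambient temperature.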
KB-V1 cytotox: kills drug-selected multidrug resistant KB-V1 cells. Potency, µM (doses to about 46.1 µM), actives largely listed as cytotoxic. 400,000 tested, 3.4% active. KB-V1 MDR cells viability, CellTiter-Glo, 72 h; note: % is set by controls: 0 for no effect and ±100 for the full control effect; nearly all actives have a fitted effect of over 60% in size
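Readout: CellTiter-Glo luminescence, 10 min after addition. Cells: KB-V1 MDR subline, 72 h at 37 degrees C with compound. Analysis: corrected, normalized data fitted to concentration-effect curves.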
MCF10A rereplic: inducers of DNA re-replication in MCF 10A breast cells; Potency, µM (titrated, usually from 46.1 µM), inactives show at the top dose activity, positive = re-replication, actives largely listed as activators; 350,000 tested, 2.9% active; AID 624296; MCF 10A DNA re-replication, Hoechst nuclear intensity, 48 h; note: % of control where 0% means no effect; nearly all actives have a fitted effect of over 50% in size
VP16 counter: inhibits Gal4-VP16 luciferase reporter, ROR gamma counter-screen. Drosophila S2 Gal4-VP16 UAS-luciferase, luminescence, 20 h. Potency, µM (series often up to 53.6 µM), for inactives: at the highest dose activity, negative = inhibition, hits mostly inhibitors. 310,000 tested, 3.5% active. AID 2546;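 note: Gal4-VP16 expression switched on by copper sulfate through the metallothionein promoter; % is set by controls: 0 for no effect and ±100 for the full control effect; nearly all actives have a fitted effect of over 50% in size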
* marks the source's active call; other numbers are inactive results; i = inactive; ? = inconclusive; · = not tested or not shown; [ ] = remark or other dose. Most compounds without a hit are left out; they make up all but 10% or so of the library. Calls come from the whole dose curve; as a rule, active = well fitted curve in the direction sought with a large enough effect; inconclusive = small, poorly fitted or top-dose-only effect, or another doubt; inactive = no such curve, though single readings can be large; an effect the other way counts as inactive or inconclusive. Potency is the fitted concentration of half-maximal effect.

SMILES	SW480 rerep	KB-3-1 tox	RORg inh	KB-V1 cytotox	MCF10A rereplic	VP16 counter
CN(C)C(=Nc1ccccc1)P(=S)(N(C)C)N(C)C	0.8%	i	10µM*	i	1.9%	-5.7%
Cc1nn(Cc2ccccc2)c2c1C(c1ccco1)C(C#N)=C(N)O2 (stereo not drawn)	2.5%	i	7.08µM*	i	4.9%	-17.3%
COC(=O)C1=C(c2cccc(OCc3ccccc3)c2)C[C@@H]2CC[C@H]1N2C(=O)NCc1ccccc1	2.0%	?	·	?	9.0%	·
CN1C(=O)NC(=O)/C(=C\C=C\c2ccccc2[N+](=O)[O-])C1=O	14.6µM*	?	10µM*	i	?	?
CN(C)c1ccc(/C=C2\CCCN=C2c2cccnc2)cc1	·	·	-37.0%	·	·	0.9%
COC(=O)COc1ccc(C[C@@H](C)NC[C@H](O)c2cccc(Cl)c2)cc1	·	·	-13.1%	·	·	-7.4%
COCCNC(=O)c1c(NC(=O)c2ccc(Br)o2)n(Cc2ccccc2)c2nc3ccccc3nc12	?	i	-83.9%	11.6µM*	5.8µM*	?
Cc1ccccc1Cn1cccc(C(=O)Nc2cc(Cl)ccc2C#N)c1=O	·	i	·	?	·	·
c1ccc(CNC2CCCCCCC2)cc1 (tested in a mixture with another compound)	-1.2%	i	·	23.1µM*	2.6%	·
CNC[C@H](O)c1ccc(O)c(OC)c1	·	·	-16.9%[16.9 µM]	·	·	-1.8%[17 µM]
Cc1cc(OCC(=O)Nc2cc(C)nn2-c2ccccn2)c2c3c(c(=O)oc2c1)CCC3	·	·	0.7%	·	·	-0.1%
COCCCn1c(=O)/c(=C\c2ccccc2OC(F)F)s/c1=C(/C#N)C(=O)NCCOC	?	i	-11.0%	i	14.6µM*	-0.1%
CCC1(C)CC(=O)NC(=O)C1	-5.2%[20.6 µM]	·	6.2%[2.98 µM]	·	2.0%[20.6 µM]	-5.0%[17 µM]
CCCCOP(=O)(OCCCC)C(Nc1ccc(C(=O)OCC)cc1)c1ccncc1 (stereo not drawn)	13.2%	i	52.3%	i	?	-6.3%
Cc1ccc(-c2cc(-c3ccc(C)cc3)[n+](-c3ccc(C(=O)O)cc3)c(-c3ccc(C)cc3)c2)cc1	1.4%	i	·	i	?	·
CC1CCN(CCc2nc3ccccc3[nH]2)CC1	0.3%	i	2.2%	i	0.7%	7.8%
Oc1ccc(O)c2c1C1(Cl)C(Cl)=C(Cl)C2(Cl)C1(Cl)Cl	?	i	·	i	16.4µM*	·
Cc1ccc(C2=NC(C)(C)N3C2C3c2ccc([N+](=O)[O-])cc2)cc1 (stereo not drawn)	2.5%	?	-27.6%	18.4µM*	-1.1%	2.8%
C=C1C(=O)O[C@@H]2C[C@@H](C)[C@@H]3C4OC4C(=O)[C@@]3(C)[C@@H](O)[C@H]12 (stereo partly drawn)	?	i	2.82µM*	i	?	3.98µM*
O=c1c2ccccc2[se]n1-c1ccccc1	18.4µM*	?	10µM*	?	?	11.2µM*
O=C(Nc1ccc(Cl)c(Cl)c1)c1ccco1	1.5%	i	?	i	1.7%	?
C=CCNC(=O)c1c(N)n(CCN2CCOCC2)c2nc3ccccc3nc12	7.6%	i	-29.7%	i	5.8µM*	-8.4%
Fc1ccccc1CCNCc1cccc2ccccc12	-1.8%	i	?	i	?	20µM*
O=C(Nc1nnc(-c2ccco2)o1)c1cccc2ccccc12	1.8%	i	0.0316µM*	?	?	-98.4%
CN1CCC(N(C)c2ncnc3ccc(Br)cc23)CC1	3.9%	i	7.7%[0.365 µM]	i	7.9%	·
SMILES	SW480 rerep	KB-3-1 tox	RORg inh	KB-V1 cytotox	MCF10A rereplic	VP16 counter
COc1ccc2c(c1)CCCC2=O	3.9%	i	·	i	-41.3%	·
CCC(=NCCC(c1ccccc1)c1ccccc1)c1c(O)n(C)c(=O)n(C)c1=O	-3.0%	?	14.9%	?	8.2µM*	2.0%
Nc1nc2c(s1)CCCCCCCCCC2	12.3%	i	11.2µM*	i	?	6.3%
Cn1c(=O)oc2cc(NC(=O)CCl)ccc21	?	?	?	?	17.5%	?
CC(C)CCn1c(N)c(C(=O)NCc2cccs2)c2nc3ccccc3nc21	5.8µM*	i	13.1%	i	1.46µM*	-10.5%
COc1ccc2cc1Oc1ccc(cc1)C[C@H]1c3cc(c(OC)cc3CCN1C)Oc1c(OC)c(OC)cc3c1[C@@H](C2)N(C)CC3	?	i	-16.4%[16.9 µM]	i	-12.8%	-10.7%[17 µM]
CC(=O)c1ccc(NC(=O)c2sc3nc4c(cc3c2N)N2CCC4CC2)cc1	·	?	·	23.1µM*	·	·
CN(C)c1ccc(/C=C/C=C2/C(=O)NC(=O)N(c3ccccc3)C2=O)cc1	?	i	?	?	?	-3.8%
c1csc(-c2nnc(Cc3cccc4ccccc34)o2)c1	-2.1%	i	?	14.6µM*	13.3%	15.8%
O=C(O)c1cccc2nc3ccccc3nc12	8.2µM*	i	-19.7%	i	0.0%	0.7%
COc1cc2c(cc1O)C[C@H]1c3c(cc(OC)c(O)c3-2)CCN1C	·	·	-35.2%	·	·	-13.4%
OCC1CCCN2CCCCC12 (stereo not drawn)	·	·	1.9%	·	·	1.9%
CNc1ccc2oc(C[C@H]3O[C@@]4(CC[C@H]3C)O[C@H]([C@H](C)C(=O)c3ccc[nH]3)[C@H](C)C[C@H]4C)nc2c1C(=O)O	?	4.11µM*	-8.6%	3.66µM*	4.61µM*	1.26µM*
NC(=Nc1ccccc1)NN=Cc1c[nH]c2ccccc12	6.51µM*	?	·	2.59µM*	88.4%	·
C=CCBr	·	·	4.9%	·	·	6.5%
CCOC(=O)[C@]12Cc3cc(OC)ccc3[C@H]1N(CC(=O)OC)C(=O)c1ccccc12	·	i	·	i	·	·
CSc1ccccc1NC(=O)CN(C)CC(=O)c1[nH]c(C)c(C(C)=O)c1C	15.3%	i	·	?	?	·
Cc1ccc(/C=C/C(=O)C2C(=O)c3ccccc3C2=O)cc1	-7.0%	?	6.31µM*	i	?	?
CCOP(=S)(OCC)Oc1ccc([N+](=O)[O-])cc1	·	·	-3.0%	·	·	2.6%
